# According to PubChem BioAssay (NCATS):
# Records with an inconclusive call do not appear. Where a call stands in place of a potency, no number is given. For part of these data: Results with a measured potency or affinity are listed apart. Activity calls are given as the source filed them. Unless noted, no rule for the calls is given here.
# Key:
# [1] = Ebola virus entry assay, green fluorescence channel
# [2] = Ebola virus entry assay, blue channel fluorescence
# [3] = Ebola virus entry assay, ratio channel
# [4] = Ebola virus entry assay, green channel fluorescence
# [5] = Ebola virus entry assay, reporter ratio channel; Channel type: primary
# [6] = qHTS assay for measurement of the activity of small molecule inhibitors on Zika virus induced Caspase-3 activity in human iPSC derived neural progenitor cells (hNPCs) (AID 1224857; active = well fitted inhibition curve with a large enough effect; also: nearly all actives have a fitted effect of over 65% in size); conditions: hNPCs ZIKV-induced caspase-3/7, Caspase-Glo luminescence, 6 h; series mostly up to 45.7 µM
# Method in brief: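 hNPCs seeded 350 cells/well, cultured 16–20 h; compounds added 1 h before ZIKV (2 FFU/cell), 37 C 6 h. Caspase-Glo 3/7 luminescence after 30 min RT; % inhibition from induction scaled to uninfected (0%) and infected (100%) wells.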
# [7] = qHTS assay for measurement of the activity of small molecule inhibitors on Zika virus induced Caspase-3 activity in human astrocytoma cells (AID 1224859; active = well fitted inhibition curve with a large enough effect); conditions: SNB-19 ZIKV-induced caspase-3/7, luminescence, 6 h; series mostly up to 45.7 µM
# Method in brief: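 Luminescence read-out (Caspase-Glo 3/7, 30 min RT) of caspase activity in SNB-19 cells infected 6 h with ZIKV, 2 FFU/cell, after 1 h compound pretreatment; % inhibition from induction normalised to uninfected (0%) and infected (100%) wells.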
# [8] = qHTS profiling of the MIPE4 collection as inhibitors of Plasmodium falciparum (3D7) proliferation (AID 743344); conditions: P. falciparum 3D7 in erythrocytes, SYBR Green DNA fluorescence, 72 h; at 28.5 µM (top of the series)
# Method in brief: (§1)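 Erythrocytes infected with P. falciparum (0.3% parasitemia, 2.5% hematocrit) incubated with compounds 72 h at 37 C, 5% CO2. Lysis with saponin/Triton buffer containing SYBR Green I, overnight at room temperature in the dark; DNA fluorescence (485/535 nm) normalised to 0.29 uM artemisinin and DMSO.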
# [9] = qHTS profiling of the MIPE4 collection as inhibitors of Plasmodium falciparum (DD2) proliferation (Rep 2) (AID 743346); conditions: P. falciparum Dd2 in erythrocytes, SYBR Green DNA, 72 h; at 28.5 µM (top of the series)
# Method in brief: as §1
# [10] = Ebola virus entry assay, blue channel (ratio component)
# [11] = qHTS profiling of the MIPE4 collection as inhibitors of Plasmodium falciparum (DD2) proliferation (AID 743345); conditions: P. falciparum Dd2 in erythrocytes, SYBR Green DNA, 72 h; at 28.5 µM (top of the series)
# Method in brief: as §1
# [12] = qHTS profiling of the MIPE4 collection as inhibitors of Plasmodium falciparum (HB3) proliferation (AID 743347); conditions: P. falciparum HB3 in erythrocytes, SYBR Green DNA, 72 h; at 28.5 µM (top of the series)
# Method in brief: as §1
smiles,measurement,setting,value
COc1ccc2c3c1O[C@H]1[C@@H](O)C=C[C@H]4[C@@H](C2)N(C)CC[C@@]341,efficacy,[1],44% (inactive)
same,AC50,[2],28.2 µM (active)
same,outcome,[3],inactive
same,outcome,[4],inactive
same,AC50,[5],31.6 µM (active)
same,Potency,[6],inactive
same,outcome,[7],inactive
CCC1(CC)C(=O)NC(=O)NC1=O,efficacy,[1],-16.1% (inactive)
same,outcome,[2],inactive
same,outcome,[3],inactive
same,outcome,[4],inactive
same,outcome,[5],inactive
same,Potency,[6],inactive
same,outcome,[7],inactive
CN(C)CCOc1ccccc1Cc1ccccc1,efficacy,[1],74.8% (inactive)
same,AC50,[2],3.55 µM (active)
same,AC50,[3],3.16 µM (active)
same,AC50,[5],3.16 µM (active)
O=C(CBr)Nc1ccc(Cl)cc1C(=O)c1ccccc1F,efficacy,[1],28% (inactive)
same,AC50,[2],17.8 µM (active)
same,AC50,[3],17.8 µM (active)
same,outcome,[4],inactive
same,AC50,[5],17.8 µM (active)
same,Potency,[6],inactive
same,outcome,[7],inactive
CNC(=O)NC(O)C(Cl)(Cl)Cl (stereo not given),efficacy,[1],-36.8% (inactive)
same,outcome,[2],inactive
same,outcome,[3],inactive
same,outcome,[4],inactive
same,outcome,[5],inactive
same,Potency,[6],inactive
same,outcome,[7],inactive
CN1CCc2cc(Cl)c(O)cc2[C@H]2c3ccccc3CC[C@@H]21,efficacy,[1],24% (inactive)
same,AC50,[2],25.1 µM (active)
same,AC50,[3],17.8 µM (active)
same,outcome,[4],inactive
same,AC50,[5],17.8 µM (active)
same,Potency,[6],inactive
same,outcome,[7],inactive
CCN(CC)CCOCCOC(=O)C1(c2ccccc2)CCCC1,efficacy,[1],62.4% (inactive)
same,AC50,[2],10 µM (active)
same,AC50,[3],10 µM (active)
same,AC50,[5],10 µM (active)
O=C1NCN(c2ccccc2)C12CCN(CCCOc1ccc(F)cc1)CC2,efficacy,[1],-43.3% (inactive)
same,AC50,[2],3.16 µM (active)
same,AC50,[3],3.16 µM (active)
same,outcome,[4],inactive
same,AC50,[5],3.16 µM (active)
same,Potency,[6],inactive
same,outcome,[7],inactive
CC(C)(C)OC(=O)c1ncn2c1[C@@H]1CCCN1C(=O)c1c(Br)cccc1-2,efficacy,[1],19.6% (inactive)
same,outcome,[2],inactive
same,outcome,[3],inactive
same,outcome,[4],inactive
same,outcome,[5],inactive
same,Potency,[6],inactive
same,outcome,[7],inactive
CN(C)CCc1c[nH]c2cccc(O)c12,efficacy,[1],-23.9% (inactive)
same,AC50,[2],35.5 µM (active)
same,outcome,[3],inactive
same,outcome,[4],inactive
same,AC50,[5],39.8 µM (active)
same,Potency,[6],inactive
same,outcome,[7],inactive
COc1cc(CC(C)N)cc2c1OCO2 (stereo not given),efficacy,[1],23.1% (inactive)
same,AC50,[2],35.5 µM (active)
same,outcome,[3],inactive
same,outcome,[4],inactive
same,AC50,[5],35.5 µM (active)
same,Potency,[6],inactive
same,outcome,[7],inactive
NC(=O)Cc1cccc(C(=O)c2ccccc2)c1N,"parasite growth, % of DMSO control",[8],102%
same,"parasite growth, % of control (lower = inhibition)",[9],114%
same,efficacy,[1],18% (inactive)
same,outcome,[2],inactive
same,outcome,[3],inactive
same,outcome,[4],inactive
same,outcome,[5],inactive
same,outcome,[10],inactive
CN(C)CCc1c[nH]c2ccccc12,efficacy,[1],-12.4% (inactive)
same,AC50,[2],35.5 µM (active)
same,outcome,[3],inactive
same,outcome,[4],inactive
same,outcome,[5],inactive
same,Potency,[6],inactive
same,outcome,[7],inactive
CCCN(CCC)CCc1c[nH]c2ccccc12,efficacy,[1],39.8% (inactive)
same,AC50,[2],35.5 µM (active)
same,AC50,[3],31.6 µM (active)
same,outcome,[4],inactive
same,AC50,[5],31.6 µM (active)
same,Potency,[6],inactive
same,outcome,[7],inactive
COc1ccc(OC)c(CC(C)N)c1 (stereo not given),efficacy,[1],40.3% (inactive)
same,AC50,[2],31.6 µM (active)
same,outcome,[3],inactive
same,outcome,[4],inactive
same,AC50,[5],31.6 µM (active)
same,Potency,[6],inactive
same,outcome,[7],inactive
CCN1CCCC1CNC(=O)C(O)(c1ccccc1)c1ccccc1 (stereo not given),efficacy,[1],28.7% (inactive)
same,AC50,[2],15.8 µM (active)
same,AC50,[3],20 µM (active)
same,outcome,[4],inactive
same,AC50,[5],20 µM (active)
same,Potency,[6],inactive
same,outcome,[7],inactive
CCOC(=O)Nc1ccc(NCc2ccc(F)cc2)nc1N,"parasite growth, % of DMSO control",[8],40.6%
same,"parasite growth remaining, % of DMSO control (lower = more inhibition)",[11],90%
same,"parasite growth, % of control (lower = inhibition)",[9],84.5%
same,"growth, % of control",[12],82.7%
same,efficacy,[1],25.7% (inactive)
same,outcome,[2],inactive
same,outcome,[3],inactive
same,outcome,[4],inactive
same,outcome,[5],inactive
Sc1ccccc1Cl,efficacy,[1],41.3% (inactive)
same,outcome,[2],inactive
same,outcome,[3],inactive
same,outcome,[4],inactive
same,outcome,[5],inactive
same,Potency,[6],inactive
same,outcome,[7],inactive
CCCC(C)C1(CC)C(=O)N=C(S)NC1=O (stereo not given),efficacy,[1],15.1% (inactive)
same,outcome,[2],inactive
same,outcome,[3],inactive
same,outcome,[4],inactive
same,outcome,[5],inactive
same,Potency,[6],inactive
same,outcome,[7],inactive
CCCCOc1ccc(C(=O)CCN2CCCCC2)cc1,efficacy,[1],94.7% (inactive)
same,AC50,[2],25.1 µM (active)
same,AC50,[3],31.6 µM (active)
same,AC50,[5],31.6 µM (active)
CC(C)COCC(CN(Cc1ccccc1)c1ccccc1)N1CCCC1 (stereo not given),efficacy,[1],-190% (inactive)
same,AC50,[2],2.82 µM (active)
same,AC50,[3],2 µM (active)
same,AC50,[5],2 µM (active)
CCN(CCCCOC(=O)c1ccc(OC)c(OC)c1)C(C)Cc1ccc(OC)cc1 (stereo not given),efficacy,[1],112% (inactive)
same,AC50,[2],20 µM (active)
same,AC50,[3],15.8 µM (active)
same,AC50,[5],15.8 µM (active)
CN(CCCN1c2ccccc2CCc2ccccc21)CC(=O)c1ccc(Cl)cc1,efficacy,[1],78.9% (inactive)
same,AC50,[2],22.4 µM (active)
same,AC50,[3],25.1 µM (active)
same,AC50,[5],25.1 µM (active)
CC(C(O)c1ccc(O)cc1)N1CCC(Cc2ccccc2)CC1 (stereo not given),efficacy,[1],92.8% (inactive)
same,AC50,[2],17.8 µM (active)
same,AC50,[3],28.2 µM (active)
same,AC50,[5],28.2 µM (active)
